Assay outcomes: PubChem BioAssay, National Center for Advancing Translational Sciences (NCATS)
HT1080NT lethal: kills 2HG-producing HT-1080-NT fibrosarcoma cells; HT-1080-NT fibrosarcoma viability, CellTiter-Glo ATP luminescence, 48 h; Potency, µM (doses to about 46.1 µM), for the others: at the highest dose activity, negative = less viability, hits mostly cytotoxic; 360,000 compounds, 1.6% hits;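 note: NT is the 2HG producing partner of a matched IDH1 knockdown line; 0% = DMSO-treated cells and -100% = media-only wells without cells; nearly all actives have a fitted effect of over 55% in size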
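Luminescent CellTiter-Glo readout after 48 hours of compound exposure at 37 degrees C defined viability of HT-1080-NT cells. Activity was normalized to DMSO wells and cell-free media wells; concentration-response curves were fitted and assigned curve classes.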
HT1080 IDH1KD tx: toxicity to HT-1080 IDH1 knockdown cells (counter line). HT-1080 IDH1 knockdown viability, ATP luminescence, 48 h. Potency, µM (highest dose often 46.1 µM), for the others: top-dose activity, negative = toxicity, hits mostly cytotoxic. 360,000 compounds, 2% hits;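 note: 0% = DMSO wells and -100% = cell-free medium wells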
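CellTiter-Glo luminescence after 48 h compound exposure at 37 degrees C of IDH1-knockdown HT-1080 cells in 5% FBS RPMI. %Activity scaled between DMSO wells and cell-free media wells, with curves fitted and assigned curve classes.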
KB-V1 MDR tox: kills drug-selected multidrug resistant KB-V1 cells. KB-V1 MDR cells viability, CellTiter-Glo, 72 h. Potency, µM (series often up to 46.1 µM), usual class: cytotoxic. 400,000 compounds, 3.4% hits. AID 1347076; note: % is set by controls: 0 for no effect and ±100 for the full control effect; nearly all actives have a fitted effect of over 60% in size
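Cells of the MDR subline KB-V1 are plated, dosed with compound at multiple concentrations, and incubated 72 h at 37 degrees C; CellTiter-Glo is then added and luminescence read after 10 min.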
SW480 rerep: inducers of DNA re-replication in SW480 colon cancer cells | Potency, µM (top dose mostly 46.1 µM), for the others: at the top dose re-replication activation, hits mostly activators | SW480 DNA re-replication, Hoechst DNA content imaging, 48 h | 340,000 compounds, 1.8% hits; note: % of control where 0% means no effect; nearly all actives have a fitted effect of over 55% in size
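Compounds, transferred as 23 nL by pin tool, were incubated with cells for 48 hr; DNA content per nucleus was then quantified by Hoechst staining and fluorescence plate imaging.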
KB-3-1 cytotox: KB-3-1 parental cell cytotoxicity; KB-3-1 viability, CellTiter-Glo ATP luminescence, 72 h; Potency, µM (doses to about 46.1 µM), usual class: cytotoxic; 400,000 compounds, 1.4% hits; AID 1347075; note: % is set by controls: 0 for no effect and ±100 for the full control effect; nearly all actives have a fitted effect of over 60% in size
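Screening of KB-3-1 cells (DMEM, 10% FBS, phenol-red free) ran from lowest to highest compound concentration; after 72 h at 37 °C viability was read luminescently and curves fitted.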
MCF10A rereplic: induces DNA re-replication in MCF 10a normal breast cells. 350,000 compounds, 2.9% hits. MCF 10A DNA re-replication, Hoechst nuclear intensity, 48 h. Potency, µM (highest dose often 46.1 µM), inactives show at the highest dose activity, positive = re-replication, hits mostly activators; note: % of control where 0% means no effect; nearly all actives have a fitted effect of over 50% in size
* marks the source's active call; other numbers are inactive results; i = inactive; ? = inconclusive; · = not tested or not shown; [ ] = dose if it differs, or a comment. Sampled rows, rich in hits. Any-hit rate of the full collection: about 8%. Calls come from the whole dose curve; as a rule, active = well fitted curve in the direction sought with a large enough effect; inconclusive = small, poorly fitted or top-dose-only effect, or another doubt; inactive = no such curve, though single readings can be large; an effect the other way counts as inactive or inconclusive. Potency is the fitted concentration of half-maximal effect.

SMILES	HT1080NT lethal	HT1080 IDH1KD tx	KB-V1 MDR tox	SW480 rerep	KB-3-1 cytotox	MCF10A rereplic
O=C(NCC(c1cccnc1)N1CCc2ccccc21)C(=O)Nc1ccccc1F (stereo not drawn)	·	·	i	·	i	·
N#C/C(=C\N1CCN(Cc2ccc3c(c2)OCO3)CC1)c1nc2ccccc2s1	?	?	21µM*	?	?	21µM*
O=C(NCc1ccccc1)C(c1cccs1)N(C(=O)c1csnn1)C1CC1 (stereo not drawn)	13%	15%	18µM*	2%	i	0%
O=C(Nc1ccc(Cl)c(Cl)c1)Nc1nc(-c2ccccc2)cs1	3%	-19%	6.5µM*	27%	12µM*	?
Cc1ccc(C)c(S(=O)(=O)N2CCN(C(=O)C3CCN(C(=O)c4ccc(F)cc4)CC3)CC2)c1	0%	-1%	7.3µM*	-8%	i	0%
CCCS(=O)(=O)N1CCCC(C(=O)NCCCOC)C1 (stereo not drawn)	·	·	i	·	i	·
Cc1cccc(Oc2nc(-c3ccncc3)nc3ccccc23)c1	?	?	i	12%	i	?
CC(=O)NC(Cc1ccc([N+](=O)[O-])cc1)C(=O)NCC(N)C(=O)c1ccccc1 (stereo not drawn)	-2%	-3%	·	·	·	·
Cc1cccc(Cn2c(=O)n(CCCC(=O)NCc3ccco3)c(=O)c3ccccc32)c1	?	?	15µM*	21µM*	9.2µM*	?
CCN(c1ccccc1)c1nnc(NC(=O)Nc2ccc(C)cc2)s1	·	·	i	·	i	·
CN(CC(=O)Nc1ccc(Cl)cc1)C(=O)c1ccc(S(=O)(=O)Nc2ccccc2)cc1	13µM*	16µM*	i	-25%	i	?
c1ccc(Oc2ccc(-c3ccnc4nc(N5CCOCC5)nn34)cc2)cc1	-13%	?	?	16µM*	i	18µM*
COc1cccc(C(=O)Nc2cccc3ccccc23)c1	1%	3%	i	-1%	i	0%
CCOc1ccc(C(=O)c2ccccc2C(=O)O)cc1OCC	9%	0%	?	-6%	i	2%
CCOC(=O)N1CCN(c2cc(N)c([N+](=O)[O-])cc2F)CC1	0%	-25%	23µM*	-12%	i	-1%
COc1ccc(-c2oc3ccc(N4CCOCC4)cc3c2C#CC2(O)CCCCC2)cc1	?	21µM*	i	?	21µM*	?
CCn1cc(C(=O)NCc2ccco2)c(=O)c2cc(S(=O)(=O)N3CC(C)CC(C)C3)ccc21 (stereo not drawn)	4.1µM*	5.8µM*	?	2%	5.8µM*	1%
Oc1nc(Nc2ccc(F)cc2)sc1/C=C1\C=Nc2ccccc21	-23%	?	i	?	i	21µM*
CCOC(=O)c1c(C)c(C(=O)NCc2ccc(OC)cc2)c(C)n1CC	·	·	i	·	i	·
COc1ccccc1N1CCN(C(=O)c2cc(N3C(=O)C4C5CCC(C5)C4C3=O)ccc2Cl)CC1 (stereo not drawn)	-1%	-1%	4.1µM*	-2%	i	10%
Cc1cc(C)c2c(=O)cc(C(=O)NCCc3ccc(S(N)(=O)=O)cc3)oc2c1	·	·	?	·	i	·
CC(OC(=O)/C(C#N)=C/c1ccc(N(C)C)cc1)C(=O)N(C)Cc1ccccc1 (stereo not drawn)	-1%	-22%	i	?	i	16µM*
Cc1ccccc1NC(=O)Cc1nc(COC(=O)c2cc(Br)ccc2O)cs1	-1%	-17%	i	-6%	i	16µM*
CCCc1sc(N/N=C/c2ccccn2)nc1-c1ccc(Br)cc1	3.5µM*	2.8µM*	?	?	?	?
COc1cccc(Cn2c(=O)n(-c3cccc(Cl)c3)c(=O)c3c4c(sc32)CN(C(C)=O)CC4)c1	·	·	?	·	i	·
CC(C)c1ccc(NC(=O)CSc2nc(=O)n(Cc3cccnc3)c3c2CCC3)cc1	·	·	i	·	i	·
CCCCNS(=O)(=O)c1ccc(NC(=O)c2c(-c3ccccc3Cl)noc2C)cc1	?	?	21µM*	11%	i	?
